We go through 28 molecules from PubChem BioAssay (EPA / NIEHS).

Calls of active or inactive are those of the source. Rule for the calls: active = hit-call score of the fitted dose curve at least 0.9, where 1 is the maximum; inactive = score below 0.9.

Caspase-3 (Homo sapiens), sequence (P42574 whole entry, looked up): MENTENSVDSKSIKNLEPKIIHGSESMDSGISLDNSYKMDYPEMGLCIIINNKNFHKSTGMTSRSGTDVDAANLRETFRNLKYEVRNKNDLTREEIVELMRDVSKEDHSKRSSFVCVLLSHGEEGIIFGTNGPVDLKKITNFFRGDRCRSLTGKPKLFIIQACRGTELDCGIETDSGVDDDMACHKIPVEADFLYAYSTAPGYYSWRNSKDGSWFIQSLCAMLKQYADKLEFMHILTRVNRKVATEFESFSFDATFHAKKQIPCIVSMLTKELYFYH

Read-out in the first experiment: Caspase-3 (Homo sapiens) (UniProt P42574)
Description: LTEA_HepaRG_CASP3: Life Technologies and Expression Analysis (LTEA) Assay for cysteine-aspartic acid protease (CASP3) using HepaRG (AID 2283477). The following applies: mRNA level, 48 h; actives raise or lower the signal. In a few lines: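 Expression of CASP3 was quantified by TaqMan qRT-PCR against three housekeeping genes (ACTB, GAPDH, POLR2A), bidirectionally versus 0.5% DMSO. HepaRG cultures received compounds in duplicate, top 100 uM with half-log steps, for 48 h in serum-free induction medium.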
`Brc1ccc(Oc2ccccc2)cc1`: the outcome was inactive.

With `Oc1ccc2ccc3cccc4ccc1c2c34`, the outcome was inactive.

Regarding `CNC(=O)Oc1cccc2c1OC(C)(C)C2`, the outcome was inactive.

As for `Nc1ccc([N+](=O)[O-])cc1`, the molecule was called inactive.

As for `CN(C)[C@@H]1C(=O)C(C(N)=O)=C(O)[C@@]2(O)C(=O)C3=C(O)c4c(O)cccc4[C@@](C)(O)[C@H]3C[C@@H]12`, the molecule was classed as inactive.

As to `c1ccc(NNc2ccccc2)cc1`, the outcome was inactive.

For the molecule `C1=Cc2cccc3cccc1c23`, the outcome was inactive.

Turning to `CC(C)COC(=O)c1ccccc1C(=O)OCC(C)C`, the result was inactive.

As to `C[C@]12C=CC3=C4CCC(=O)C=C4CC[C@H]3[C@@H]1CC[C@@H]2O`, the molecule was classed as inactive.

As to `COC(=O)c1ccccc1N`, the molecule was called inactive.

Regarding `CC(C)(C)OOC(=O)c1ccccc1`, the call was inactive.

As to `CCCCC(CC)COC(=O)c1ccc(C(=O)OCC(CC)CCCC)c(C(=O)OCC(CC)CCCC)c1` (stereo not given), the molecule was classed as inactive.

Regarding `CCC[CH2][Sn]([Cl])([CH2]CCC)[CH2]CCC`, the outcome was inactive.

Take `[Cl-].[Cl-].[Hg+2]`: the molecule was called inactive.

As to `Cc1ccc(N)c(N)c1`, the outcome was inactive.

As to `CC(O)CCO` (stereo not given), the call was inactive.

`Cc1ccc(N=C=O)cc1N=C=O`: the result was inactive.

`O=[N+]([O-])C(Br)(CO)CO`: the result was inactive.

In the case of `CCN(CC)N=O`, the molecule was classed as inactive.

For `Clc1ccc(C(c2ccc(Cl)cc2)C(Cl)Cl)cc1`, the result was inactive.

Take `CC(C)(O)c1cnn2c(-c3ccc(F)c(-c4c(F)cccc4C#N)c3)cnc2n1`: the result was inactive.

Consider `OCCCBr`, for which the call was inactive.

Take `Nc1ccc(N=Nc2ccccc2)cc1`: the outcome was inactive.

`ClC1=C(Cl)[C@]2(Cl)[C@H]3[C@H]([C@@H]4C=C[C@H]3C4)[C@@]1(Cl)C2(Cl)Cl`: the result was inactive.

Take `Nc1ccc(Cl)cc1N`: the outcome was inactive.

Turning to `[As]#[In]`, the molecule was called inactive.

For the molecule `CO[C@@H]1[C@H](OC(=O)NC(=O)CCl)CC[C@]2(CO2)[C@H]1[C@@]1(C)O[C@@H]1CC=C(C)C`, the molecule was classed as inactive.

Turning to `CCCCCOC(=O)c1ccccc1C(=O)OCCCCC`, the result was inactive.

Read-out in another experiment: Cytochrome P450 (CYP24A1), CYP24A1 (gene 1591)
Kind of experiment: LTEA_HepaRG_CYP24A1: Life Technologies and Expression Analysis (LTEA) Assay for Cytochrome P450 (CYP24A1) using HepaRG (AID 2283478). The following applies: mRNA level, 48 h; actives raise or lower the signal. Put shortly:
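mRNA of CYP24A1 quantified by TaqMan qRT-PCR (ACTB/GAPDH/POLR2A normalization) after 48 h chemical exposure of HepaRG cells, top concentration 100 uM, half-log steps, 0.5% DMSO vehicle, duplicates. Curves fitted bidirectionally against DMSO baseline.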
On to `Brc1ccc(Oc2ccccc2)cc1`, for which the outcome was inactive.

With `CNC(=O)Oc1cccc2c1OC(C)(C)C2`, the result was inactive.

As for `CN(C)[C@@H]1C(=O)C(C(N)=O)=C(O)[C@@]2(O)C(=O)C3=C(O)c4c(O)cccc4[C@@](C)(O)[C@H]3C[C@@H]12`, the molecule was classed as inactive.

As to `C1=Cc2cccc3cccc1c23`, the molecule was called inactive.

Regarding `CCC[CH2][Sn]([Cl])([CH2]CCC)[CH2]CCC`, the molecule was classed as inactive.

Take `[Cl-].[Cl-].[Hg+2]`: the call was inactive.

Regarding `Cc1ccc(N)c(N)c1`, the result was inactive.

With `O=[N+]([O-])C(Br)(CO)CO`, the molecule was classed as inactive.

In the case of `Nc1ccc(N=Nc2ccccc2)cc1`, the molecule was classed as inactive.

Take `Nc1ccc(Cl)cc1N`: the result was inactive.

Consider `CO[C@@H]1[C@H](OC(=O)NC(=O)CCl)CC[C@]2(CO2)[C@H]1[C@@]1(C)O[C@@H]1CC=C(C)C`, for which the molecule was classed as inactive.

Consider `CCCCCOC(=O)c1ccccc1C(=O)OCCCCC`, for which the result was inactive.

Read-out in a further experiment: Cytochrome P450 (CYP1A2), CYP1A2 (gene 1544)
Description: LTEA_HepaRG_CYP1A2: Life Technologies and Expression Analysis (LTEA) Assay for Cytochrome P450 (CYP1A2) using HepaRG (AID 2283479). The settings on record: mRNA level, 48 h; actives raise or lower the signal. In a few lines: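 CYP1A2 transcript measured by TaqMan qRT-PCR against three housekeeping genes after 48-hour chemical exposure of HepaRG cells. Eight-point half-log series topping at 100 uM in 0.5% DMSO, duplicates; gain or loss fitted relative to vehicle.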
As for `Brc1ccc(Oc2ccccc2)cc1`, the molecule was classed as inactive.

In general, AC50 refers to the concentration at which the activity in the assay is half-maximal. On to `Oc1ccc2ccc3cccc4ccc1c2c34`, for which the half-maximal activity concentration (AC50) is 11.5 µM (active).

As for `CNC(=O)Oc1cccc2c1OC(C)(C)C2`, the call was inactive.

`Nc1ccc([N+](=O)[O-])cc1`: the AC50 is 39.3 µM (active).

Turning to `c1ccc(NNc2ccccc2)cc1`, the AC50 is 32.7 µM (active).

For the molecule `C1=Cc2cccc3cccc1c23`, the concentration at half-maximal activity (AC50) was 24.9 µM (active).

As to `CC(C)COC(=O)c1ccccc1C(=O)OCC(C)C`, the AC50 is 32.5 µM (active).

Take `C[C@]12C=CC3=C4CCC(=O)C=C4CC[C@H]3[C@@H]1CC[C@@H]2O`: the molecule was classed as inactive.

On to `COC(=O)c1ccccc1N`, for which the result was inactive.

With `CC(C)(C)OOC(=O)c1ccccc1`, the outcome was inactive.

Take `CCCCC(CC)COC(=O)c1ccc(C(=O)OCC(CC)CCCC)c(C(=O)OCC(CC)CCCC)c1` (stereo not given): the molecule was called inactive.

`CCC[CH2][Sn]([Cl])([CH2]CCC)[CH2]CCC`: the half-maximal activity concentration (AC50) was 1.58 µM (active).

Regarding `[Cl-].[Cl-].[Hg+2]`, the AC50 was 50 µM (active).

On to `Cc1ccc(N)c(N)c1`, for which the concentration at half-maximal activity (AC50) was 38.3 µM (active).

In the case of `CC(O)CCO` (stereo not given), the molecule was classed as inactive.

With `Cc1ccc(N=C=O)cc1N=C=O`, the outcome was inactive.

Take `O=[N+]([O-])C(Br)(CO)CO`: the molecule was classed as inactive.

As to `CCN(CC)N=O`, the molecule was classed as inactive.

Turning to `Clc1ccc(C(c2ccc(Cl)cc2)C(Cl)Cl)cc1`, the result was inactive.

`CC(C)(O)c1cnn2c(-c3ccc(F)c(-c4c(F)cccc4C#N)c3)cnc2n1`: the half-maximal activity concentration (AC50) is 29.7 µM (active).

As for `OCCCBr`, the call was inactive.

Take `Nc1ccc(N=Nc2ccccc2)cc1`: the AC50 is 88.2 µM (active).

Regarding `ClC1=C(Cl)[C@]2(Cl)[C@H]3[C@H]([C@@H]4C=C[C@H]3C4)[C@@]1(Cl)C2(Cl)Cl`, the molecule was called inactive.

For `Nc1ccc(Cl)cc1N`, the concentration at half-maximal activity (AC50) was 0.811 µM (active).

Consider `[As]#[In]`, for which the molecule was called inactive.

Take `CO[C@@H]1[C@H](OC(=O)NC(=O)CCl)CC[C@]2(CO2)[C@H]1[C@@]1(C)O[C@@H]1CC=C(C)C`: the molecule was classed as inactive.

As to `CCCCCOC(=O)c1ccccc1C(=O)OCCCCC`, the outcome was inactive.

Read-out in another experiment: cysteine-aspartic acid protease (CASP8), CASP8 (gene 841)
Description: LTEA_HepaRG_CASP8: Life Technologies and Expression Analysis (LTEA) Assay for cysteine-aspartic acid protease (CASP8) using HepaRG (AID 2283480). The settings on record: mRNA level, 48 h; actives raise or lower the signal. Put shortly:
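Concentration-response in duplicate up to 100 uM (half-log steps, 0.5% DMSO) on differentiated HepaRG cultures for 48 h. Expression change of CASP8 mRNA is determined by TaqMan qRT-PCR with housekeeping-gene normalization.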
Regarding `Brc1ccc(Oc2ccccc2)cc1`, the result was inactive.

Regarding `Oc1ccc2ccc3cccc4ccc1c2c34`, the call was inactive.

For the molecule `CNC(=O)Oc1cccc2c1OC(C)(C)C2`, the molecule was classed as inactive.

In the case of `Nc1ccc([N+](=O)[O-])cc1`, the result was inactive.

In the case of `CN(C)[C@@H]1C(=O)C(C(N)=O)=C(O)[C@@]2(O)C(=O)C3=C(O)c4c(O)cccc4[C@@](C)(O)[C@H]3C[C@@H]12`, the outcome was inactive.

With `c1ccc(NNc2ccccc2)cc1`, the molecule was called inactive.

With `C1=Cc2cccc3cccc1c23`, the outcome was inactive.

Regarding `CC(C)COC(=O)c1ccccc1C(=O)OCC(C)C`, the outcome was inactive.

For `C[C@]12C=CC3=C4CCC(=O)C=C4CC[C@H]3[C@@H]1CC[C@@H]2O`, the molecule was classed as inactive.

Turning to `COC(=O)c1ccccc1N`, the outcome was inactive.

As to `CC(C)(C)OOC(=O)c1ccccc1`, the molecule was called inactive.

On to `CCCCC(CC)COC(=O)c1ccc(C(=O)OCC(CC)CCCC)c(C(=O)OCC(CC)CCCC)c1` (stereo not given), for which the outcome was inactive.

As for `CCC[CH2][Sn]([Cl])([CH2]CCC)[CH2]CCC`, the molecule was called inactive.

For the molecule `[Cl-].[Cl-].[Hg+2]`, the molecule was classed as inactive.

Consider `Cc1ccc(N)c(N)c1`, for which the call was inactive.

For `CC(O)CCO` (stereo not given), the molecule was called inactive.

On to `Cc1ccc(N=C=O)cc1N=C=O`, for which the call was inactive.

As for `O=[N+]([O-])C(Br)(CO)CO`, the result was inactive.

For the molecule `CCN(CC)N=O`, the molecule was called inactive.

Turning to `Clc1ccc(C(c2ccc(Cl)cc2)C(Cl)Cl)cc1`, the result was inactive.

Take `CC(C)(O)c1cnn2c(-c3ccc(F)c(-c4c(F)cccc4C#N)c3)cnc2n1`: the outcome was inactive.

For the molecule `OCCCBr`, the call was inactive.

On to `Nc1ccc(N=Nc2ccccc2)cc1`, for which the AC50 is 17.3 µM (active).

With `ClC1=C(Cl)[C@]2(Cl)[C@H]3[C@H]([C@@H]4C=C[C@H]3C4)[C@@]1(Cl)C2(Cl)Cl`, the molecule was called inactive.

For `Nc1ccc(Cl)cc1N`, the call was inactive.

With `[As]#[In]`, the outcome was inactive.

Take `CO[C@@H]1[C@H](OC(=O)NC(=O)CCl)CC[C@]2(CO2)[C@H]1[C@@]1(C)O[C@@H]1CC=C(C)C`: the molecule was classed as inactive.

Regarding `CCCCCOC(=O)c1ccccc1C(=O)OCCCCC`, the molecule was called inactive.
